# Compound activity as filed in PubChem.
# A selection: hits, their analogues and other compounds. The true share with any hit is near 1.9%.
# 14-3-3 Bad PPI = disrupts binding of bovine 14-3-3 zeta to phospho-Bad peptide. P63103. inhibition, % at 21.7 µM. TR-FRET 14-3-3zeta/Dy647-pBad peptide displacement, 1 h. 220,000 compounds, 0.71% hits;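 active = inhibition above about 70%, limit read from the data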
# Target sequence (P63103 whole entry, looked up): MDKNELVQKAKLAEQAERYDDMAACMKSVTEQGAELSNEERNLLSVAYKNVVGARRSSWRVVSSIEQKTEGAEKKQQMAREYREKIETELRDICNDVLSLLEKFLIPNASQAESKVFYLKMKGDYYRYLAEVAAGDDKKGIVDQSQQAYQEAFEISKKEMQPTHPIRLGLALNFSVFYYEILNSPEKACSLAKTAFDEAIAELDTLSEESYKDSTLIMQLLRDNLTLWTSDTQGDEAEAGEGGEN
# dFosB act-1 = enhances mouse delta FosB homodimer DNA binding; P13346; activation, % at 25 µM; AID 493131; 340,000 compounds, 0.99% hits; purified delta FosB, TAMRA-CDK5 oligo fluorescence polarization; percent of positive-control signal above neutral wells;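 active = mean activation above about 17%, with every replicate also reaching it, limit read from the data, passing the limit was not always enough; inconclusive = only one of the two conditions met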
# Target sequence (P13346 whole entry, looked up): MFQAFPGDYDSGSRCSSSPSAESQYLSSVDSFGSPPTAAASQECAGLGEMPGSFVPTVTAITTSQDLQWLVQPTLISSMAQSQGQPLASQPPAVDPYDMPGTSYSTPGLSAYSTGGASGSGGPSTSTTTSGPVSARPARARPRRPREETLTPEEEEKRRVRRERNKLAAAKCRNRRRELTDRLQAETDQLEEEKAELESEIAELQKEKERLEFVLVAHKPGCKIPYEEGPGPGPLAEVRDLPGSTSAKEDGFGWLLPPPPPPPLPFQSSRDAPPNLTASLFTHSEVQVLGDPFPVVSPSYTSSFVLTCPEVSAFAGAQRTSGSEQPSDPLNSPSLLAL
# HMGR II inh = E. faecalis class II HMG-CoA reductase inhibition. purified E. faecalis HMGR, NADPH absorbance 340 nm kinetic. inhibition, % at 10 µM. 190,000 compounds, 0.41% hits;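 active = inhibition above a set limit, the median over all tested compounds plus 3 SD, cut at about 9.5% in these data; inconclusive = no clear call, values can overlap the other calls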;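 note: enzyme runs in reverse so mevalonate oxidation gives rising NADPH absorbance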
# p47phox inh = blocks human p47phox regulatory protein of NADPH oxidases; P14598; p47phox/p22phox peptide binding, fluorescence polarization, 2 h; inhibition, % at 24.7 µM; 220,000 compounds, 0.53% hits;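 active = inhibition above about 30%, limit read from the data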
# dFosB act-2 = enhances mouse delta FosB homodimer binding to DNA | 2,400 tested, under 10 active | shares compounds with dFosB act-1 | purified delta FosB, TAMRA-CDK5 oligo fluorescence polarization; normalised: neutral wells 0, positive control 100 | activation, % at 24.9 µM;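 active = highest replicate activation at or above 34% and every replicate reaching that threshold; inconclusive = meets only one of the two criteria; inactive = meets neither criterion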;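 note: higher polarization means more probe DNA bound by delta FosB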
# Numbers stand for hits; . = inactive; ? = inconclusive; / = no result given.
SMILES,14-3-3 Bad PPI,dFosB act-1,HMGR II inh,p47phox inh,dFosB act-2
O=C(CSc1nc(-c2ccccc2)cc(=O)[nH]1)NCc1ccc2c(c1)OCO2,.,48.6,.,.,.
Nc1nonc1-n1nnc(C(=O)N/N=C/c2ccc(OCc3ccccc3)cc2)c1COc1ccc(F)cc1,.,.,/,.,/
O=C(Cc1c(O)c2ccccc2oc1=O)c1ccc(F)cc1,/,.,/,/,/
COc1ccc(CC(=O)NC(C)c2nnc(SCc3nc4ccccc4c(=O)[nH]3)n2C)cc1 (stereo not drawn),.,.,.,.,/
Cc1cc2nc(C)n(CCCNC(=O)Nc3cccc4ccccc34)c2cc1C,.,53,.,.,.
O=C(C1=CC=CN2CCS(=O)(=O)N=C12)N1CCN(c2cccc(Cl)c2)CC1,/,.,/,/,/
CCN(CC(=O)Nc1ccccc1C(F)(F)F)C(=O)CCc1nc2sc3c(c2c(=O)[nH]1)CCCC3,/,.,/,/,/
COc1ccc(-c2nc(CS(=O)(=O)CC(=O)Nc3ccc(Cl)cc3)c(C)o2)cc1,.,45,.,.,.
O=C(NC(=S)Nc1cccc(NC(=O)c2ccc(Cl)cc2Cl)c1)c1cccs1,.,44,.,.,.
O=C(Nc1ccc2oc(-c3cccnc3)nc2c1)c1ccc2c(c1)OCCO2,80.8,32.9,.,.,.
CCOC(=O)N1CCN(C(=O)Nc2cccc3ccccc23)CC1,.,.,.,.,/
COC(=O)c1cccc(NC(=O)Nc2ccc(Cl)cc2)c1,.,.,/,.,/
CCN(CC(=O)Nc1ccc(NC(C)=O)cc1)C(=O)/C=C/c1cn(-c2ccccc2)nc1-c1ccc(F)cc1,/,21,/,/,.
CCOc1ccc2[nH]c(=O)c(CN(Cc3ccc(F)cc3)C(=O)N3CCCC3)cc2c1,.,.,.,.,/
NC1=NC2(CCC(c3ccccc3)CC2)n2c(nc3ccccc32)N1 (stereo not drawn),.,34.1,.,.,.
Cc1csc(SCC(=O)NCc2ccccc2)n1,.,.,.,.,/
Cc1ccc(NC(=O)Cn2nnc(-c3ccccc3NC(=O)c3cccs3)n2)cc1,.,48,.,.,.
C#CCOCCOCCOCCNc1nc(N2CCN(C(=O)C([C@@H](C)O)n3cc([C@@H](N)CCCCN)nn3)CC2)nc(N2CCN(C(=O)[C@H](CO)n3cc([C@@H](N)C(C)C)nn3)CC2)n1 (stereo partly drawn),/,31,/,/,.
CCOc1ccc(NC(=S)NC(=O)/C=C/c2ccc(C)cc2)c([N+](=O)[O-])c1,.,39,.,.,.
CCOC(=O)c1ccc(NC(=O)C2CCCN(S(=O)(=O)c3cnc[nH]3)C2)cc1 (stereo not drawn),.,.,.,.,/
CCC(=O)Nc1nnc(SCC(=O)NCc2ccc3c(c2)OCO3)s1,/,23,/,/,.
Cc1cc(NC(=O)CN2CCc3ccccc3C2)nc2c1c(=O)oc1ccccc12,.,30.7,.,.,.
CC(=O)NCCC(=O)Nc1nc2c(ccc3ccccc32)s1,/,.,/,/,/
NC(=S)N/N=C/c1coc2cc(Br)ccc2c1=O,.,24.3,/,.,.
O=C(Nc1cccc(NC(=O)c2ccco2)c1)c1ccc([N+](=O)[O-])cc1,.,20.4,.,.,.
SMILES,14-3-3 Bad PPI,dFosB act-1,HMGR II inh,p47phox inh,dFosB act-2
Cc1[nH]c2ccccc2c1C(=O)COC(=O)Cn1cnc2ccccc21,.,.,.,.,/
O=C(COC(=O)CSc1nnc(-c2ccc(Cl)cc2)o1)NCc1ccc2c(c1)OCO2,.,24.5,.,.,.
CCc1ccccc1NC(=O)c1nnn(CC(=O)Nc2cccc(C)c2C)c1N,.,42,.,.,.
Nc1nc(SCC(=O)NCC2CCCO2)[nH]c(=O)c1NC(=O)c1ccc(F)c(F)c1 (stereo not drawn),/,.,/,/,/
c1ccc(CCN(Cc2ccccc2)C2CCN(C3CCCC3)CC2)cc1,.,.,.,.,/
CN(CC(=O)Nc1ccccc1C(F)(F)F)C(=O)CCc1nc2sc3c(c2c(=O)[nH]1)CCCC3,/,23,/,/,.
CCOC(=O)C1C(c2ccc(C)o2)NC(=O)NC1(O)C(F)(F)F (stereo not drawn),.,.,.,.,/
Cc1cc(C)cc(NC(=O)Cn2nnc(C(=O)NCc3ccc4c(c3)OCO4)c2N)c1,/,76.9,/,/,.
COC(=O)c1ccc(NC(=O)c2c(C(=O)Nc3ccccc3)sc3nc(C)cc(=O)n23)cc1,.,91.8,.,.,.
COc1cc2nc(CSc3nc(-c4ccc(F)cc4)cs3)[nH]c(=O)c2cc1OC,.,.,.,.,/
Cc1cccc(NC(=O)CSc2nnc(-c3ccc(S(=O)(=O)N4CCCC4)cc3)o2)c1,.,.,.,.,/
Nc1nonc1-n1nnc(C(=O)N/N=C/c2ccccc2Cl)c1COc1ccc(F)cc1,.,27,/,.,.
Cc1ccc(OCCCCCCN2CCNCC2)c(Br)c1,/,23,/,/,.
O=C(Nc1ccc(S(=O)(=O)Nc2ncccn2)cc1)C1COc2ccccc2O1 (stereo not drawn),.,.,.,.,/
COc1ccc(CNC(=O)Nc2ccc(C)cc2)cc1,.,.,.,.,/
Cn1cccc1Cc1nnc(SCC(=O)NCc2ccc(F)cc2)n1-c1ccc(F)cc1,/,.,/,/,/
COc1ccc(NC(=O)C2CCN(c3nc(-c4ccc(OC)cc4)no3)CC2)cc1,/,29,/,/,.
COc1ccc(COc2cc(-c3cccc(OC)c3)nc3ccc(NC(=O)c4cccnc4)cc23)cc1,.,18.6,.,.,.
CCc1cccc(C)c1NC(=O)COC(=O)CNS(=O)(=O)/C=C/c1ccccc1,.,.,.,.,/
O=C(Nc1ccc(CN2CCOCC2)cc1)c1ccc(-c2cc(Cl)ccc2Cl)o1,.,26.1,.,.,.
COC(=O)c1ccsc1NC(=O)CN1CCN(c2ccc(F)cc2)CC1,.,.,.,.,/
Clc1ccc2oc3c(Cl)ncnc3c2c1,.,.,.,.,/
CCC(=O)Nc1cccc(NC(=O)c2ccc3c(c2)OCO3)c1,.,28,.,.,.
O=C(c1ccco1)N1CCN(C(=O)c2cnn3c2NC(c2cccs2)CC3C(F)(F)F)CC1 (stereo not drawn),.,.,.,.,/
CN(C(=O)COC(=O)/C=C/c1ccc2ccccc2n1)c1c(N)n(Cc2ccccc2)c(=O)[nH]c1=O,/,23.4,/,/,.
SMILES,14-3-3 Bad PPI,dFosB act-1,HMGR II inh,p47phox inh,dFosB act-2
Cc1ccc(CCNC(=O)C2CCN(S(=O)(=O)c3cccc4nsnc34)CC2)cc1,.,33,.,.,.
CCOc1ccc(-c2nnn(CC(=O)NCc3ccc(F)cc3)n2)cc1OCC,.,41.2,.,.,.
COCCn1c(=NC(=O)/C=C/c2ccccc2Cl)sc2cc(NC(C)=O)ccc21,.,27,.,.,.
O=C(Nc1ccc(NC(=O)c2ccco2)c(Cl)c1)c1ccc2c(c1)OCCO2,.,60.3,/,.,.
Cc1cc(C)cc(NC(=O)CSc2nc(N)c(NC(=O)c3cccs3)c(=O)[nH]2)c1,.,31.1,.,.,.
O=C(CCN1C(=O)/C(=C/c2ccc(Cl)cc2)SC1=S)NC1C=CS(=O)(=O)C1 (stereo not drawn),/,.,/,/,/
COc1ccc(NC(=O)CS(=O)(=O)Cc2nc(-c3ccc(C)cc3)oc2C)cc1,/,.,/,/,/
CCCOc1ccc(-c2c(C(=O)N/N=C/c3ccccc3)nnn2-c2nonc2N)cc1,.,29.6,/,.,.
Cc1ccc(-n2c(SCC(=O)N/N=C/c3c(C)nn(-c4ccccc4)c3C)nc3ccccc3c2=O)cc1,.,.,.,.,/
Cc1ccc(NC(=O)CN(C)C(=O)Nc2ccc(C)cc2)cc1,/,.,/,/,/
Cc1ccc(NC(=O)c2cccc(C(F)(F)F)c2)cc1NC(=O)c1[nH]cnc1C(N)=O,/,.,/,/,/
O=C(Nc1ccc(F)cc1)C1CCN(c2ncnc3c2nc2n3CCCCC2)CC1,/,48,/,/,.
O=C(O)c1ccc(COc2ccccc2[N+](=O)[O-])o1,.,.,.,.,/
